# Measurements: PubChem BioAssay
# Values without a mark were called inactive. How the calls were made is not given here.
# Target: Pantothenate synthetase (Mycobacterium tuberculosis (strain ATCC 25618 / H37Rv)) (UniProt P9WIL5)
# Assay: Recombinant Mtb pantothenate synthetase (PanC) inhibitors, coupled enzyme, confirmatory (AID 375);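 further: 0% = full reaction with vehicle and 100% = no enzyme background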
# Details: coupled enzyme assay; at 10 µM, hits give high values
# Pantothenate synthetase (Mycobacterium tuberculosis (strain ATCC 25618 / H37Rv)), sequence (P9WIL5 whole entry, looked up): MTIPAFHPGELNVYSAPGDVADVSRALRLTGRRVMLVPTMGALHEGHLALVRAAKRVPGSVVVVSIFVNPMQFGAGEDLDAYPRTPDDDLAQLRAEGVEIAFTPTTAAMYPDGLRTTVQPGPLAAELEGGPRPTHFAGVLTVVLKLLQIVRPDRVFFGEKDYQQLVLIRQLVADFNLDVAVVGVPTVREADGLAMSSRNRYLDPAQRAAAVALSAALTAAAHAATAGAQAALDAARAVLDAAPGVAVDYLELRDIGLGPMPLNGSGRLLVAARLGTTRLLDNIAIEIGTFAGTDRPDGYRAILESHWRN
row,SMILES,inhibition [%]
1,CSc1ncc(Cl)c(C(=O)Nc2ccc(S(=O)(=O)N3CCOCC3)cc2)n1,0
2,CCn1cc(C(=O)N2CCOCC2)c(=O)c2cc(S(=O)(=O)N(C)C3CCCCC3)ccc21,0
3,COc1cc2cc(C(c3nnnn3C3CCCC3)N3CCCCCC3)c(=O)[nH]c2cc1OC (stereo not given),5
4,O=C(Nc1nccs1)NC(C(F)(F)F)C(F)(F)F,7
5,Cc1onc(-c2c(Cl)cccc2Cl)c1C(=O)NCCN1CCOCC1,6
6,N#CCCN(Cc1cccnc1)C(=O)Nc1ccc(Cl)c(Cl)c1,1
7,CC(=O)NS(=O)(=O)c1ccc(NC(=O)c2ccccc2F)cc1,0
8,c1ccc2c(c1)sc1nnnn12,12
9,Cc1cccc(NC(=O)Cn2c(=O)n(C)c3ccccc32)c1,0
10,Cc1cc(S(=O)(=O)N2CCN(c3ccccc3C)CC2)ccc1F,5
11,CCCNC(=O)NS(=O)(=O)c1ccc(Cl)cc1,5
12,Cc1nn(-c2ccc(F)cc2)c(C)c1NS(=O)(=O)c1ccc(Cl)cc1,11
13,CCc1nccn1S(=O)(=O)c1ccc(C)c(C)c1,0
14,CCCCC(=O)NCCc1ccc(S(N)(=O)=O)cc1,0
15,O=C1CCCc2c1cc(C(=O)NCCCN1CCOCC1)c(=O)n2-c1ccc(Cl)cc1,0
16,O=C(C1CCN(c2nnc(-n3cccc3)s2)CC1)N1CCc2ccccc2C1,0
17,CC1CCc2cc(F)cc3c(=O)c(C(=O)O)cn1c23 (stereo not given),2
18,COc1ccc(C2CC(c3cccs3)n3nc(N)nc3N2)cc1 (stereo not given),0
19,CCOC(=O)c1c(NC(=O)Cn2c(C)nc3ccccc32)sc2c1CCC2,0
20,CC(C)(C)NC(=O)COC(=O)c1snc(C(=O)NC2CCCCC2)c1N,3

row,SMILES,inhibition [%]
1,O=C(CN1C(=O)COc2ccccc21)NCCCN1CCN(Cc2ccccc2)CC1,0
2,CC(=O)c1cccc(NC(=O)N2CCCc3ccccc32)c1,1
3,C=C(c1ccc(O)cc1)c1ccc(O)cc1,0
4,CCOc1ccc(/C=N/n2cnnc2)cc1,3
5,Cc1noc(C)c1C(=O)Nc1ccc(Cl)cc1C(F)(F)F,4
6,O=C(CN(CCc1ccccc1)C(=O)CN1C(=O)COc2ccccc21)NCc1ccco1,10
7,CC(=O)c1ccccc1NS(=O)(=O)c1c(C)nn(-c2ccccc2)c1C,0
8,O=c1cc(CSc2ccccn2)c2ccccc2[nH]1,3
9,COc1ccc2cc(C(=O)NCc3ccco3)c(=Nc3ccc(C(=O)O)cc3)oc2c1,0
10,c1cc2c(cc1C1=Nn3c(nnc3C3CCCCC3)SC1)OCO2,0
11,Cc1csc(NC(=O)c2cccs2)n1,0
12,Cc1ccc(NCc2nnc(SCC(=O)N3CCCCC3)n2CC2CCCO2)c(C)c1 (stereo not given),3
13,CC(C)(C)n1nnnc1CN1CCC(NC(=O)NC2CCCCC2)CC1,0
14,CC(C)CCNC(=O)NC(=O)CN1C(=O)NC2(CCCCC2)C1=O,2
15,Cc1nnc(SCc2nc3ccccc3s2)n1-c1ccccc1,3
16,CN1CC(=O)N(CC(=O)NCCc2ccc(F)cc2)c2ccccc2C1=O,0
17,COCCn1nnnc1SCC(=O)N1CCCCC1,0
18,Cc1cc(NCC2CCCO2)n2c(nc3ccccc32)c1C#N (stereo not given),1
19,CC1CCN(S(=O)(=O)c2ccc(Br)s2)CC1,0
20,O=C(O)c1cc(/C=N\O)ccc1OCc1ccccc1,3
